This is part of a sample that, as a whole, favours compounds with a hit. Of some 83,000 tested, about 20% had one in any assay.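 Note: values are percent growth. 100 is the growth of untreated cells, values between 100 and 0 indicate rising inhibition; between -100 and 0 indicates cell death.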 Values without a mark were called inactive. Activity calls are given as the source filed them. Rule for the calls: active = growth percent below 10; inactive = the rest.
Key:
Assay in all cases: NCI-60 one-dose screen, 48 h (100 = growth as untreated, 0 = no growth, -100 = all killed)
Details in all cases: 10 µM unless noted
HCT-15 colon = system: HCT-15 colon
HT29 colon = system: HT29 colon
SNB-75 CNS = system: SNB-75 CNS
SNB-19 CNS = system: SNB-19 CNS
U251 CNS = system: U251 CNS
PC-3 prostate = system: PC-3 prostate
SK-MEL-5 melanoma = system: SK-MEL-5 melanoma
UACC-62 melanoma = system: UACC-62 melanoma
LOX IMVI melanoma = system: LOX IMVI melanoma
SK-MEL-28 melanoma = system: SK-MEL-28 melanoma
SK-MEL-2 melanoma = system: SK-MEL-2 melanoma
EKVX NSCLC = system: EKVX NSCLC
SN12C renal = system: SN12C renal
UO-31 renal = system: UO-31 renal
TK-10 renal = system: TK-10 renal
ACHN renal = system: ACHN renal
CAKI-1 renal = system: CAKI-1 renal
A498 renal = system: A498 renal
CCRF-CEM leukemia = system: CCRF-CEM leukemia
MOLT-4 leukemia = system: MOLT-4 leukemia

SMILES	growth (HCT-15 colon)	growth (HT29 colon)	growth (SNB-75 CNS)	growth (SNB-19 CNS)	growth (U251 CNS)	growth (PC-3 prostate)	growth (SK-MEL-5 melanoma)	growth (UACC-62 melanoma)	growth (LOX IMVI melanoma)	growth (SK-MEL-28 melanoma)	growth (SK-MEL-2 melanoma)	growth (EKVX NSCLC)	growth (SN12C renal)	growth (UO-31 renal)	growth (TK-10 renal)	growth (ACHN renal)	growth (CAKI-1 renal)	growth (A498 renal)	growth (CCRF-CEM leukemia)	growth (MOLT-4 leukemia)
CCCS(=O)(=O)Nc1cccc(Nc2ncnc3cc(NC(=O)CCl)ccc23)c1Cl	-26.7% (active)	-63.4% (active)	-93.3% (active)	0.0363% (active)	-93.3% (active)	-25.7% (active)	-85.3% (active)	-66.2% (active)	-83.9% (active)	-22.8% (active)	-32.1% (active)	-14.9% (active)	-76% (active)	-95% (active)	-36.4% (active)	-94.4% (active)	-74.6% (active)	9.01% (active)	3.74% (active)	4.33% (active)
Oc1cccc2c1NCCC2	21.4%	79.5%	0.864% (active)	14.9%	14.7%	9.22% (active)	-51.2% (active)	5.24% (active)	16.4%	49.5%	-14.9% (active)	22.3%	11.7%	6.25% (active)	23.3%	11.4%	15.6%	19.6%	18.6%	28%
C=CCOC(=O)C1=C(C)N(CC)C(=O)N(CC)C1c1c(Cl)n(C)c2ccccc12 (stereo not given)	78.4%	82.3%	81.6%	75.6%	88.3%	50.4%	96.5%	59.4%	52.8%	99.2%	95.6%	75.5%	89%	64.6%	94.1%	56.9%	32.8%	82.5%	-9.42% (active)	89.3%
C=CC(=O)NCc1cccc(Nc2ncc(Br)c(NCCCNC(=O)C3CCC3)n2)c1	0.948% (active)	-18.2% (active)	-70.4% (active)	3.56% (active)	-2.33% (active)	7.62% (active)	-39.8% (active)	-41.6% (active)	-41.1% (active)	-15.7% (active)	-50% (active)	-27.1% (active)	1.99% (active)	-9.45% (active)	-17.4% (active)	7.42% (active)	-25.3% (active)	-59.5% (active)	1.57% (active)	-5.38% (active)
COc1ccc(C(=O)/C=C/c2ccc(Cl)cc2)cc1S(N)(=O)=O	26.3%	43.6%	82.5%	14%	32%	-55.6% (active)	85.7%	46.4%	10.6%	97.8%	80.3%	87.3%	15.4%	33.1%	70%	58.4%	74.9%	84.6%	-18.3% (active)	-5.39% (active)
COC(=O)[C@@H](Cc1c[nH]c2ccccc12)NC(=O)[C@H](Cc1ccccc1)NCc1ccncc1	110%	87.5%	93%	93.3%	92.7%	78.5%	102%	95.3%	95%	122%	77.7%	103%	100%	71.9%	98.1%	109%	91.9%	100%	90.3%	92.5%
c1ccc(Cn2cc3c(c2)-c2nc(Nc4ccccc4)ncc2CC3)cc1	116% [100 µM]	117% [100 µM]	63.7% [100 µM]	84.1% [100 µM]	69.1% [100 µM]	72.8% [100 µM]	79.4% [100 µM]	82.7% [100 µM]	85.6% [100 µM]	92.5% [100 µM]	92.6% [100 µM]	72.1% [100 µM]	87.8% [100 µM]	93% [100 µM]	72.8% [100 µM]	81.8% [100 µM]	59.2% [100 µM]	105% [100 µM]	2.85% [100 µM] (active)	107% [100 µM]
CCN1C(=O)N(CC)C2C1NC(=S)N2/N=C/C=C/c1ccccc1 (stereo not given)	12.4%	3.6% (active)	42.2%	19.5%	15.5%	20.6%	-30% (active)	23%	14.3%	61%	10.6%	27.8%	26.2%	40.7%	49.6%	22.8%	27.2%	-6.35% (active)	2.75% (active)	8.08% (active)
CC(C)(C#N)c1cc(C(=O)Nc2cc(Nc3ncccc3-c3ncnc4nc[nH]c34)ccc2F)cc(C(F)(F)F)c1	54%	20.7%	37%	71.2%	59.7%	63.9%	24.4%	3.16% (active)	-9.46% (active)	10.4%	5.07% (active)	62.8%	55.2%	17.5%	68.5%	44.4%	24.3%	-24.9% (active)	57%	57.6%
CCN1CCN(c2cc(C(=O)Nc3cccc(Nc4ccc5c(OC)cccc5n4)c3)cc(C(F)(F)F)c2)CC1	-15.9% (active)	-60% (active)	35.8%	36%	13.9%	7.66% (active)	-1.86% (active)	13%	-94.1% (active)	-44.4% (active)	65.3%	46.2%	25.4%	-8.51% (active)	36%	12.5%	6.06% (active)	57.6%	6.94% (active)	-14.5% (active)
COC(=O)c1sc(-c2ccc(C)cc2)cc1O	101%	108%	105%	101%	96.5%	102%	103%	97.1%	101%	113%	99%	101%	101%	94.1%	99.2%	112%	94.3%	98.5%	103%	87.7%
CCOC(=O)/C(=C\c1ccccc1Cl)P(=O)(OCC)OCC	34.4%	34.7%	51%	84.8%	66.3%	45.8%	79.5%	56.7%	0.286% (active)	65.2%	68.1%	73.1%	68%	53.9%	75.5%	52.8%	75%	103%	19.5%	25.1%
O=CN1N=C(c2cccc(Nc3ccncc3)c2)CC1c1ccc2c(c1)OCO2 (stereo not given)	95.7%	69.8%	88.4%	99.7%	94.8%	84.9%	91.8%	99.6%	95.3%	97.7%	85.5%	67.6%	99.3%	86.9%	109%	97.2%	80.7%	96.5%	86.1%	92.3%
CCCC[N+]1(C)CCN=C1Cc1ccccc1 (stereo not given)	103%	89.3%	99.6%	104%	95.8%	87.2%	97.8%	96.7%	99.8%	110%	103%	96.6%	94.4%	95.5%	91.5%	112%	95.8%	97.2%	83.5%	94.6%
COc1ccc(/C(C)=C(\c2ccc(Cl)cc2)c2ccc(OCCCN(C)C)cc2)cc1	20.4%	1.29% (active)	97.2%	73.8%	41%	68.2%	37.8%	83.9%	22.1%	75.1%	90.4%	88.6%	79.9%	64.5%	94.7%	91.9%	67.1%	93.4%	53.1%	55.8%
